Out of some 39,000 compounds screened, about 3,300 (8.5%) were called active. Only a selection was taken, and actives are over-represented in it overall.
Tested on: HepG2
Test: cytotoxicity call (relative viability < 0.9)
Details: 10 µM

Row | Compound | cytotoxicity call
1 | C[C@H](CO)N1C[C@H](C)[C@H](CN(C)Cc2ccc(C(F)(F)F)cc2)Oc2c(NC(=O)Nc3ccc(C(F)(F)F)cc3)cccc2C1=O | inactive
2 | Cc1noc(C)c1NC(=O)Nc1ccc2c(c1)CC(=O)N([C@@H](C)CO)C[C@H](C)[C@@H](CN(C)C(=O)Nc1cccc3ccccc13)O2 | inactive
3 | C[C@H](CO)N1C[C@H](C)[C@@H](CN(C)C(=O)Nc2ccc3c(c2)OCO3)OCCCC[C@H](C)Oc2ccc(NS(=O)(=O)c3ccc(Cl)cc3)cc2C1=O | inactive
4 | C[C@@H]1CN([C@@H](C)CO)C(=O)c2cc(NC(=O)NC3CCCCC3)ccc2O[C@@H](C)CCCCO[C@@H]1CN(C)S(=O)(=O)c1cccs1 | inactive
5 | C[C@@H]1CN([C@H](C)CO)C(=O)c2cc(NS(=O)(=O)c3ccc(F)cc3)ccc2O[C@@H](C)CCCCO[C@H]1CN(C)Cc1ccc(Cl)c(Cl)c1 | inactive
6 | O=C(O)c1n[nH]c2c1C[C@H]1C[C@@H]21 | inactive
7 | CC(C)NC(=O)N(C)C[C@H]1Oc2c(NC(=O)NC3CCCCC3)cccc2C(=O)N([C@H](C)CO)C[C@@H]1C | inactive
8 | Cc1noc(C)c1NC(=O)Nc1ccc2c(c1)C(=O)N([C@H](C)CO)C[C@H](C)[C@H](CN(C)Cc1ccc(Cl)c(Cl)c1)OCCCC[C@@H](C)O2 | inactive
9 | C[C@@H]1CN([C@@H](C)CO)C(=O)c2cccc(NS(=O)(=O)c3ccc(F)cc3)c2O[C@H]1CN(C)Cc1ccc(-c2ccccc2)cc1 | inactive
10 | O=C1C(CCS(=O)c2ccccc2)C(=O)N(c2ccccc2)N1c1ccccc1 (centres undefined) | inactive
11 | O=C(Nc1cccc2cccnc12)[C@@H]1[C@H](c2cccc(Br)c2)CC(=O)N1C(=O)OCc1ccccc1 | inactive
12 | COCC(=O)N1C[C@@H](C)[C@H](OC)CN(C)C(=O)c2cc(NC(=O)c3ccc(F)cc3)ccc2OC[C@H]1C | inactive
13 | CC[C@H]1OC(=O)C[C@@H](O)[C@H](C)[C@@H](O[C@@H]2O[C@H](C)[C@@H](O)[C@H](N(C)C)[C@H]2O)[C@@H](CCN2C[C@H](C)C[C@H](C)C2)C[C@@H](C)C(=O)/C=C/C(C)=C/[C@@H]1CO[C@@H]1O[C@H](C)[C@@H](O)[C@@H](OC)[C@H]1OC | inactive
14 | COC(=O)CC[C@H]1CCCNC1 | inactive
15 | Clc1ccc(/C=N/Cc2ccc(-c3cccs3)s2)cc1 | active
16 | C[C@H]1CN([C@@H](C)CO)C(=O)c2cc(NC(=O)Nc3ccc4c(c3)OCO4)ccc2O[C@H]1CN(C)Cc1ccc(Oc2ccccc2)cc1 | inactive
17 | C[C@H]1CN([C@@H](C)CO)C(=O)c2c(c3ccccc3n2C)-c2ccccc2CO[C@H]1CN(C)C(=O)Nc1cccc(C(F)(F)F)c1 | inactive
18 | Cc1coc2c1C(=O)C(=O)c1c-2ccc2c1CCCC2(C)C | active
19 | C[C@@H]1CN([C@H](C)CO)C(=O)c2cc(NC(=O)CCC(F)(F)F)ccc2O[C@@H]1CN(C)Cc1ccc(Oc2ccccc2)cc1 | inactive
20 | CC(C)NC(=O)Nc1ccc2c(c1)C(=O)N([C@H](C)CO)C[C@@H](C)[C@@H](CN(C)S(=O)(=O)c1ccccc1)O2 | inactive
21 | C[C@@H]1CN([C@@H](C)CO)C(=O)c2cc(NC(=O)c3ccncc3)ccc2O[C@@H](C)CCCCO[C@H]1CN(C)Cc1ccc(C(F)(F)F)cc1 | inactive
22 | C[C@@H]1CN([C@H](C)CO)C(=O)c2cc(NC(=O)Nc3ccc4c(c3)OCO4)ccc2O[C@@H]1CN(C)Cc1ccc(-c2ccccc2)cc1 | active

Row | Compound | cytotoxicity call
23 | C[C@H]1CCCCO[C@H](CN(C)Cc2ccc(C(=O)O)cc2)[C@@H](C)CN([C@@H](C)CO)C(=O)c2cc(NC(=O)Nc3ccc(C(F)(F)F)cc3)ccc2O1 | inactive
24 | OC[C@@H](O)[C@@H](O)[C@@H](O)/C=N/Nc1ccccc1 | inactive
25 | Cc1ccc(S(=O)(=O)N(C)C[C@@H]2Oc3ccc(NS(=O)(=O)c4c(C)noc4C)cc3CC(=O)N([C@@H](C)CO)C[C@H]2C)cc1 | inactive
26 | CC1CC(OC(=O)c2ccccc2O)CC(C)(C)C1 (centres undefined) | active
27 | Cc1cccc(S(=O)(=O)N2C[C@@H](O)COC[C@@H]3O[C@H](CC(=O)NCc4ccncn4)CC[C@H]32)c1 | inactive
28 | c1ccc2c(CSc3nc4ccccc4o3)cccc2c1 | inactive
29 | C[C@H]1CN([C@@H](C)CO)C(=O)c2cc(NC(=O)Cc3ccccc3)ccc2O[C@H]1CN(C)S(=O)(=O)c1cccs1 | inactive
30 | C[C@H](CO)N1C[C@H](C)[C@H](CN(C)C(=O)Nc2ccc(F)cc2)OCCCC[C@H](C)Oc2ccc(NC(=O)NC3CCCCC3)cc2C1=O | inactive
31 | COc1ccc(CN(C)C[C@@H]2Oc3c(NC(=O)Nc4ccc(C(F)(F)F)cc4)cccc3C(=O)N([C@@H](C)CO)C[C@H]2C)cc1 | active
32 | C[C@@H]1[C@@H]([Si](C)(C)F)[C@H](CC(=O)N2Cc3ccccc3C[C@H]2CO)O[C@@]12C(=O)N(c1ccccc1)c1ccccc12 | inactive
33 | C[C@H]1CN([C@@H](C)CO)C(=O)Cc2cc(NC(=O)Nc3cccc4ccccc34)ccc2O[C@H]1CN(C)Cc1ccncc1 | inactive
34 | C[C@@H]1CN([C@@H](C)CO)C(=O)c2cccc(NS(=O)(=O)c3cn(C)cn3)c2O[C@@H]1CN(C)Cc1ccc(C(=O)Nc2ccccc2N)cc1 | inactive
35 | C[C@@H]1CN([C@H](C)CO)C(=O)c2cccc(NC(=O)Nc3ccc(C(F)(F)F)cc3)c2O[C@@H]1CN(C)Cc1ccc(C(F)(F)F)cc1 | active
36 | Cc1ccc(S(=O)(=O)N(C)C[C@@H]2Oc3c(NC(=O)c4cnccn4)cccc3C(=O)N([C@@H](C)CO)C[C@@H]2C)cc1 | inactive
37 | Cc1ccc(S(=O)(=O)N(C)C[C@@H]2OCCCC[C@H](C)Oc3ccc(NS(=O)(=O)c4ccc(Cl)cc4)cc3C(=O)N([C@H](C)CO)C[C@H]2C)cc1 | active
38 | COc1ccc(S(=O)(=O)N(C)C[C@@H]2Oc3ccc(NC(=O)NC(C)C)cc3CC(=O)N([C@H](C)CO)C[C@H]2C)cc1 | inactive
39 | COCCNC(=O)C[C@@H]1CC[C@H]2[C@@H](COC[C@H](O)CN2C(=O)Nc2ccc3c(c2)OCO3)O1 | inactive
40 | C[C@@H]1CCCCO[C@H](CN(C)S(=O)(=O)c2ccccc2)[C@H](C)CN([C@@H](C)CO)C(=O)c2cc(NC(=O)c3ccccc3)ccc2O1 | inactive
41 | C[C@@H]1CN([C@H](C)CO)C(=O)c2cc(NC(=O)CCCCCC(=O)Nc3ccccc3N)ccc2O[C@H]1CN(C)C(=O)Nc1ccc(C(F)(F)F)cc1 | inactive
42 | C[C@@H]1CCCCO[C@H](CN(C)S(=O)(=O)c2cccs2)[C@@H](C)CN([C@@H](C)CO)C(=O)c2cc(NC(=O)Nc3ccc(C(F)(F)F)cc3)ccc2O1 | active
43 | CC=Cc1ccc2n(c1=O)C[C@@H]1[C@@H](CO)[C@H](C(=O)NCCc3cn(C)cn3)N(C(=O)CC)[C@H]21 | inactive
44 | C[C@H]1CN([C@@H](C)CO)C(=O)c2cccc(NC(=O)c3nc4ccccc4s3)c2O[C@@H]1CN(C)CC1CCCCC1 | inactive

Row | Compound | cytotoxicity call
45 | O=C(C[C@@H]1C=C[C@@H](NC(=O)c2cccnc2)[C@H](CO)O1)NCCN1CCCCC1 | inactive
46 | NCC[C@H]1CC[C@H](NC(=O)C2CC2)[C@H](CO)O1 | inactive
47 | CS(=O)(=O)Nc1ccc2c(c1)C(=O)NC2=O | inactive
48 | NCC1OC(OC2C(N)CC(N)C(OC3OC(CO)C(O)C(N)C3O)C2O)C(N)CC1O (centres undefined) | inactive
49 | Cc1ccc2c(c1)C(=O)C[C@@H](c1ccc(Cl)cc1Cl)O2 | inactive
50 | C[C@H](CO)N1C[C@H](C)[C@@H](CN(C)Cc2ccc(Oc3ccccc3)cc2)Oc2ccc(NC(=O)Nc3ccc(F)cc3)cc2CC1=O | active
51 | C[C@H](CO)N1C[C@H](C)[C@@H](CN(C)C(=O)Nc2ccc(C(F)(F)F)cc2)Oc2c(NC(=O)c3nc4ccccc4s3)cccc2C1=O | inactive
52 | CC1(C)OC2CC3C4CC(F)C5=CC(=O)C=CC5(C)C4C(O)CC3(C)C2(C(=O)CO)O1 (centres undefined) | inactive
53 | C[C@@H]1CN([C@@H](C)CO)C(=O)c2c(c3ccccc3n2C)-c2ccccc2CO[C@H]1CN(C)C(=O)Nc1cccc(Cl)c1Cl | inactive
54 | COc1ccc(S(=O)(=O)N2C[C@H](O)COC[C@H]3O[C@@H](CC(=O)NCCCN(C)C)CC[C@@H]32)cc1 | inactive
55 | C[C@@H]1CN([C@H](C)CO)C(=O)c2cc(Br)cnc2O[C@H]1CN(C)C(=O)Nc1ccc(F)cc1 | inactive
56 | CC(CN(C)C)CN1c2ccccc2CCc2ccccc21.O=C(O)C=CC(=O)O (centres undefined) | active
57 | C[C@H]1CN([C@@H](C)CO)C(=O)c2cccc(NS(=O)(=O)c3ccccc3)c2O[C@@H]1CN(C)Cc1ccc(-c2ccccc2)cc1 | inactive
58 | Cc1noc(C)c1NC(=O)Nc1ccc2c(c1)C(=O)N([C@@H](C)CO)C[C@H](C)[C@@H](CN(C)S(=O)(=O)c1cccs1)OCCCC[C@H](C)O2 | inactive
59 | CC(C)NC(=O)Nc1ccc2c(c1)CC(=O)N([C@@H](C)CO)C[C@H](C)[C@@H](CN(C)Cc1ccc(Oc3ccccc3)cc1)O2 | inactive
60 | Cc1ccc(S(=O)(=O)Nc2ccc3c(c2)C(=O)N([C@@H](C)CO)C[C@@H](C)[C@H](CN(C)C(=O)NC2CCCCC2)OCCCC[C@H](C)O3)cc1 | inactive
61 | COc1ccc(CNS(=O)(=O)N(C)C)cc1 | inactive
62 | C[C@H](CO)N1C[C@H](C)[C@H](CN(C)C(=O)Nc2ccc(C(F)(F)F)cc2)OCc2cnnn2CCCC1=O | active
63 | Cn1cncc1[C@@](N)(c1ccc(Cl)cc1)c1ccc2c(c1)c(-c1cccc(Cl)c1)cc(=O)n2C | active
64 | C[C@@H]1CN([C@@H](C)CO)C(=O)c2cccc(NC(=O)Nc3ccc4c(c3)OCO4)c2O[C@H]1CN(C)Cc1ccc(Oc2ccccc2)cc1 | inactive

Reference: the antibiotic and cytotoxicity screens of Wong et al. (2023)
